For 6 compounds, composite z-score and z-score results are on record in PubChem BioAssay.

Activity calls are given as the source filed them.

In test [1] the test system is Plasmodium falciparum Sir2 (PF13_0152, Sir2A). Put plainly: Plasmodium falciparum Sir2A binding compounds – biochemical, small-molecule microarray, 635 nm fluorescence, primary screen (AID 1098).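 Note: score merges spot fluorescence intensity with its signal-to-noise ratio.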 The settings on record: fluorescence 635 nm, higher = more signal.
The nature of test [2]: probe aDKK1 binding to arrayed compounds – biochemical, biotinylated probe, 635/667 nm fluorescence, primary screen (AID 1099).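 Note: score merges 667nm spot fluorescence with signal to noise across triplicate slides.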 The settings on record: small-molecule microarray, higher = more signal.
Test [3] can be described thus: probe aCHRDL2 binding to arrayed compounds – biochemical, biotinylated probe, 635/667 nm fluorescence, primary screen (AID 1100). The settings on record: small-molecule microarray, higher = more signal.
The nature of test [4]: change in splice reporter luminescence, either direction, cell-based, HEK293, spliceosome inhibition project, primary screen (AID 1101).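 Note: HEK293 cells carrying a splicing-competent luciferase reporter gene; test concentration not given here.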 The settings on record: HEK293 splicing luciferase reporter, 24 h, higher = more signal, called active from +8 up or from −8 down.
In test [5] the target is Fibroblast growth factor 10 (Homo sapiens) (UniProt O15520). The experiment in a line: compounds binding fibroblast growth factor 10 – biochemical, small-molecule microarray, 635 nm fluorescence, primary screen (AID 1102). The settings on record: FGF10 binding, fluorescence 635 nm, higher = more signal.
Fibroblast growth factor 10 (Homo sapiens), sequence (O15520 whole entry, looked up): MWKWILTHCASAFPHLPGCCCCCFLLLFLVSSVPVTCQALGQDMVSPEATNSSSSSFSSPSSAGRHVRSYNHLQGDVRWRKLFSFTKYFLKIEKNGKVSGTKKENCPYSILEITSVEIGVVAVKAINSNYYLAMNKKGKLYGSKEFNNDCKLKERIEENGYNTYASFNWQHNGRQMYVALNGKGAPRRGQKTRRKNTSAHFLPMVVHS
The test system of test [6] is glycogen synthase kinase-3 (GSK3A per assay name; protocol says GSK3B). Put plainly: compounds binding glycogen synthase kinase-3 – biochemical, small-molecule microarray, 635 nm fluorescence, GSK3A, primary screen (AID 1103). Note: the record names both GSK3A and GSK3B. The settings on record: fluorescence 635 nm, higher = more signal.
The target of test [7] is Epidermal growth factor receptor (Homo sapiens) (UniProt P00533). Put plainly: compounds binding epidermal growth factor receptor – biochemical, small-molecule microarray, 635 nm fluorescence, primary screen (AID 1104).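 Note: score merges 667 nm emission intensity with spot signal to noise over triplicate slides.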 The settings on record: EGFR binding, higher = more signal.
Epidermal growth factor receptor (Homo sapiens), sequence (P00533 whole entry, looked up): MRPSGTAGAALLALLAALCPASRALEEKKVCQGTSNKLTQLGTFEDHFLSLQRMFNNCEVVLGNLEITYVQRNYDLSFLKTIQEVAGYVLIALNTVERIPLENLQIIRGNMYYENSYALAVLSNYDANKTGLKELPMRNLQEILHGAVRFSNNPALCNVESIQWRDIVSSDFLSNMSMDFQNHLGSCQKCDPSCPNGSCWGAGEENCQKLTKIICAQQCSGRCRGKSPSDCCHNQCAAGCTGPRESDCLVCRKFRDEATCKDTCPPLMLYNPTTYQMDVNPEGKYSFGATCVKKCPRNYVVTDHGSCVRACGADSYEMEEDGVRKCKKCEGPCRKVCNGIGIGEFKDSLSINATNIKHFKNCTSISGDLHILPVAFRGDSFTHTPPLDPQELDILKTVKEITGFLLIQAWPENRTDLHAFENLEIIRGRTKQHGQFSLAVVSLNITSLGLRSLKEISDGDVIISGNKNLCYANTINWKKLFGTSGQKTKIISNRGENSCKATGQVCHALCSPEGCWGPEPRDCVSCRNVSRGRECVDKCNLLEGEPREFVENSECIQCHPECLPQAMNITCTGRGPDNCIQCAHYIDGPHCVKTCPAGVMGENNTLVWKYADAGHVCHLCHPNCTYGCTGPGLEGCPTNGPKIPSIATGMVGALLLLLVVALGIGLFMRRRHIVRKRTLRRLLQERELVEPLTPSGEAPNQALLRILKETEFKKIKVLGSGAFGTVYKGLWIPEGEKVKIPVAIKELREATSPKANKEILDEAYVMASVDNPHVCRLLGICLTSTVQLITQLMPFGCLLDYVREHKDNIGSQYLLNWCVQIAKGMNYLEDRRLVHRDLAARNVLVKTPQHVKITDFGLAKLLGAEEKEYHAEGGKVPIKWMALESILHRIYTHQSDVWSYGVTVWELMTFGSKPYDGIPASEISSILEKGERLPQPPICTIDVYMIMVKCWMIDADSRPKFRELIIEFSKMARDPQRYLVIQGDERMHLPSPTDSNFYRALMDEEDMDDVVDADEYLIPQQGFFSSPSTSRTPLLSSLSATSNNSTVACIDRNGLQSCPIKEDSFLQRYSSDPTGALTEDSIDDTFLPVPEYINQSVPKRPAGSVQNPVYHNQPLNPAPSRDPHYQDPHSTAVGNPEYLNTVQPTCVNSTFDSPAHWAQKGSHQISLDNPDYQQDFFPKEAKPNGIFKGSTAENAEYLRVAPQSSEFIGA
Test [8] addresses Follistatin-related protein 3 (Homo sapiens) (UniProt O95633). The experiment in a line: compounds binding follistatin-related protein 3 – biochemical, small-molecule microarray, 635 nm fluorescence, primary screen (AID 1105).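 Note: score merges emission near 667 nm and signal to noise per printed spot across three slides.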 The settings on record: FSTL3 binding, higher = more signal.
Test [9] has as its target Dickkopf-related protein 1 (Homo sapiens) (UniProt O94907). Put plainly: small molecules binding DKK1 protein – biochemical, small-molecule microarray, 635 nm fluorescence scan, primary screen (AID 1106).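 Note: score merges emission near 667 nm with signal to noise over three replicate slides.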 The settings on record: higher = more signal.
Test [10] concerns Inhibin beta A chain (activin A). Put plainly: small molecules binding activin A – biochemical, small-molecule microarray, 635 nm fluorescence scan, primary screen (AID 1107).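 Note: mouse activin A protein probed at 4.33 µg/mL on printed slides; score merges bound-protein fluorescence near 667 nm with spot signal-to-noise.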 The settings on record: INHBA, higher = more signal.
Test [11] relates to Human papillomavirus type 1a protein E7 (residues 44-93). The experiment in a line: small molecules binding HPV E7 44-93 – biochemical, small-molecule microarray, residues 44-93, 635 nm fluorescence, primary screen (AID 1108).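 Note: E7 fragment applied at 1 µg/mL in TBST for 1 h at 4 C; score combines spot fluorescence with its signal to noise ratio.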 The settings on record: fluorescence 635 nm, higher = more signal.
A short description of test [12]: hepatitis C replication reporter changes, two-sided – Huh7 cells, luciferase reporter, HCV replication inhibitor project, primary screen (AID 1109).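 Note: huh7 hepatoma cells harbouring a luciferase neomycin HCV replicon reporter; luciferase luminescence as measure of HCV replicon replication; test concentration not given here.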 The settings on record: Huh7 HCV replicon luciferase reporter, 48 h; higher = more signal.
Test [13] concerns the target Left-right determination factor 2 (Homo sapiens) (UniProt O00292). Put plainly: small molecules binding LEFTY2 protein – biochemical, small-molecule microarray, 635 nm fluorescence scan, primary screen (AID 1110). The settings on record: higher = more signal.
Test [14] has as its target Calmodulin-1 (Homo sapiens) (UniProt P0DP23). Put plainly: small molecules binding calmodulin-1 with EGTA – biochemical, small-molecule microarray, Cy5-labelled CALM1, profiling panel (AID 1111).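 Note: labelled calmodulin applied in Tris saline Tween buffer holding calcium plus EGTA and DTT.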 The settings on record: Cy5-CALM1 binding fluorescence, higher = more signal.
Test [15] shares this target. The experiment in a line: small molecules binding Ca-loaded calmodulin-1 – biochemical, small-molecule microarray, Cy5-labelled CALM1, plus calcium, artefact control for SMM control-protein annotation, profiling panel (AID 1112).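 Note: score merges spot fluorescence with signal to noise from triplicate slides.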 The settings on record: Cy5-CALM1 binding fluorescence, higher = more signal.
The nature of test [16]: probe aWnt5a binding to arrayed compounds – biochemical, biotinylated probe, 635/667 nm fluorescence, primary screen (AID 1113).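 Note: score merges 667 nm fluorescence intensity with signal-to-noise per printed feature.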 The settings on record: small-molecule microarray, higher = more signal.
Test [17] is described as follows: probe aShh binding to arrayed compounds – biochemical, biotinylated probe, 635/667 nm fluorescence, primary screen (AID 1114).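 Note: probe is biotin-labelled aShh protein from a stem cell growth factor screen; measures binding of labelled protein to compounds printed on the slide; score merges feature fluorescence at 667 nm with signal-to-noise.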 The settings on record: small-molecule microarray, higher = more signal.
Test [18] can be described thus: probe aNog binding to arrayed compounds – biochemical, biotinylated probe, 635/667 nm fluorescence, primary screen (AID 1115).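 Note: probe is biotinylated aNog protein used at 0.15 µg/mL for 1 h at 4 C; z-score combines 667 nm fluorescence of each spot with its signal to noise.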 The settings on record: small-molecule microarray, higher = more signal.
The target in test [19] is Torsin-1A-interacting protein 1 (Homo sapiens) (UniProt Q5JTV8). The experiment in a line: compound microarray binding of lysate hLAP1 – cell lysate, small-molecule microarray, COS7 lysate, 635/667 nm fluorescence, primary screen (AID 1116). The settings on record: 635 nm fluorescence, higher = more signal.
Torsin-1A-interacting protein 1 (Homo sapiens), sequence (Q5JTV8 whole entry, looked up): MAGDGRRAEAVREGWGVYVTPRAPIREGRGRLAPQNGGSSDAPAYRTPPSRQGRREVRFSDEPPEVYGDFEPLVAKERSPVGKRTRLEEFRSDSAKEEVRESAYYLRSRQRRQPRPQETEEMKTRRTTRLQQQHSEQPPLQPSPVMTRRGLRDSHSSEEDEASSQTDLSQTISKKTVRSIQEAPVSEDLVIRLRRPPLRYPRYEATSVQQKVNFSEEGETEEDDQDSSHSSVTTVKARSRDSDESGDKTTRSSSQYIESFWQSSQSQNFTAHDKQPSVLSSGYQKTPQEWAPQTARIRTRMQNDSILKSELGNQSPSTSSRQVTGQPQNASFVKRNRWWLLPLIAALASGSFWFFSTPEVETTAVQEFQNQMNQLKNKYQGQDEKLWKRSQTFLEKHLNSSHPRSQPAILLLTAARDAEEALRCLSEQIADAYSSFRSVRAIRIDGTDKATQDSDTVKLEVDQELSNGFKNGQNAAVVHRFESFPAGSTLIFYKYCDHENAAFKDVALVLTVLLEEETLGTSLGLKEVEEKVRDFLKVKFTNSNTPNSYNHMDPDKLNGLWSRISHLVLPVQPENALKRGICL
In test [20] the target is Alpha-bungarotoxin (Bungarus multicinctus) (UniProt P60615). Put plainly: compounds binding labelled alpha-BTX control protein – biochemical, small-molecule microarray, Alexa647 label, 635/667 nm fluorescence, artefact control for SMM control protein annotation, profiling panel (AID 1117). The settings on record: alpha-BTX-A647 binding fluorescence, higher = more signal.
Alpha-bungarotoxin (Bungarus multicinctus), sequence (P60615 whole entry, looked up): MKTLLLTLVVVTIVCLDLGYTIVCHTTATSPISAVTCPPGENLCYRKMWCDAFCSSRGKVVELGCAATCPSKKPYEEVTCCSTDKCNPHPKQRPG

Dickkopf-related protein 1 (Homo sapiens), sequence (O94907 whole entry, looked up): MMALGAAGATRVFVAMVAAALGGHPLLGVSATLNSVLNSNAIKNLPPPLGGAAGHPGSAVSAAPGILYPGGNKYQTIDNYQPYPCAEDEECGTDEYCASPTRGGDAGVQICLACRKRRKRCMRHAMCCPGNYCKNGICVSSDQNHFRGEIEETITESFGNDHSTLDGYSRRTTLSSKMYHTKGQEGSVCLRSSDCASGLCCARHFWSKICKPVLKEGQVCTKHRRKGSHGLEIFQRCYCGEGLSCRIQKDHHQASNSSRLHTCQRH
Left-right determination factor 2 (Homo sapiens), sequence (O00292 whole entry, looked up): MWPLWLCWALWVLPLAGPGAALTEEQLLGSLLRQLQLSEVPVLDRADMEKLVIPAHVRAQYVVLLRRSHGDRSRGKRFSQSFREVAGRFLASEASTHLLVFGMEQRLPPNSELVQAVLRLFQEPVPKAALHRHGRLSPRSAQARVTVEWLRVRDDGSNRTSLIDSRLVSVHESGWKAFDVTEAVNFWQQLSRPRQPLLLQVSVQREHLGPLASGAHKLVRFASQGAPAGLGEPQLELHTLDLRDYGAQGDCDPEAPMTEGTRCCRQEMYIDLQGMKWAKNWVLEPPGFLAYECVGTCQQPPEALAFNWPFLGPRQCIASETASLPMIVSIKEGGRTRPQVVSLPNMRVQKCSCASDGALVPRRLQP
Follistatin-related protein 3 (Homo sapiens), sequence (O95633 whole entry, looked up): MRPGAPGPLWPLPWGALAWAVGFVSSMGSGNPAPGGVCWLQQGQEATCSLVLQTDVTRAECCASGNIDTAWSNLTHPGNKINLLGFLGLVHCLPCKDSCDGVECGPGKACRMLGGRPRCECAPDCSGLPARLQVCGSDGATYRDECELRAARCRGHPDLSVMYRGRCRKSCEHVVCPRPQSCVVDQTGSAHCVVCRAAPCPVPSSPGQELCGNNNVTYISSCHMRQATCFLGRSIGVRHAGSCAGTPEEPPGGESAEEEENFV

Regarding `COCCOC(=O)N1C(=O)[C@@]2(c3cc(C#CCCO)ccc31)[C@H](c1ccc(OCCO)cc1)N1[C@H](c3ccccc3)[C@H](c3ccccc3)OC(=O)[C@H]1[C@@H]2C(=O)N1CCN(c2ncccn2)CC1`, the composite z-score in test [1] is 0.732; in test [2], -0.104; in test [3], 0.27; in test [5] it was 1.03; in [6], 1.31; in test [7] it was 0.629. Also, the composite z-score in test [8] worked out at 1.39; in [9] it was 0.783; in test [10], 0.845; in test [11] it was 1.37; in test [13], 0.781; in test [14], 1.33. In addition, the composite z-score in test [15] is -0.243; in [16] it was -0.131; in test [17], -0.0035; in test [18], -0.483; in [19], 0.398; in [20], 0.582. In addition, the z-score is 0.319 (inactive) in [4] and -1.46 in test [12].
`O=C1OCCC=C[C@H]2OC34C=CCN(CCN5CCOCC5)C(=O)[C@H]3N(CCCCCCO)C(=O)[C@@H]4C12` (stereo not given in full): the composite z-score in test [1] is 0.813; in [2], -0.5; in test [3], -0.35; in [5], -0.306; in test [6], -0.225; in [7], -0.71. Moreover, the composite z-score in test [8] is -0.351; in test [9] it was -0.292; in test [10] it was 0.191; in test [11], -0.149; in test [13] it was -0.0529; in [14], -0.304. The composite z-score in test [15] was -1.07; in test [16] it was -0.178; in test [17], -0.289; in test [18] it was -0.484; in test [19], 0.551; in [20], -0.288. For the same compound, the figures for the z-score in test [4] and in test [12] were 0.418 (inactive) and -0.135, respectively.
For the compound `COCCCNC(=O)[C@@]1(Cc2ccccc2N=[N+]=[N-])N=C(c2ccc(OCCCO)cc2)O[C@H]1c1ccccc1N=[N+]=[N-]`, the composite z-score stood at 1.34 in test [1]; 1.04 in test [2]; 1.25 in test [3]; 0.935 in test [5]; 0.82 in [6]; 0.372 in test [7]. For the same compound, the composite z-score in [8] was 0.937; in test [9], -0.138; in test [10], 0.797; in test [11], 0.852; in [13] it was 0.431; in test [14], 1.72. The composite z-score in test [15] was 0.686; in test [16], 0.168; in [17], -0.477; in [18], 1.43; in [19], 0.561; in [20], 1.74. Further, the z-score in test [4] is 1.87 (inactive); in [12], -2.86.
Turning to `C=C(CCCC)C(=O)CC[C@H](OC(C)=O)c1cccc(OCCO)c1`, the composite z-score was 0.707 in [1]; -0.409 in test [2]; -0.193 in test [3]; -0.633 in test [5]; -0.654 in [6]; -0.961 in test [7]. The composite z-score in test [8] was -0.794; in [9], -0.759; in test [10], -0.162; in [11], -0.252; in test [13], -0.433; in test [14] it was -0.687. In addition, the composite z-score was -0.918 in [15]; -0.156 in test [16]; -0.0709 in [17]; -0.036 in test [18]; 1.31 in test [19]; -0.653 in test [20]. For the same compound, the z-score in test [4] is 1.01 (inactive); in test [12], -1.78.
Consider `CN(C)C(=O)[C@]1(Cc2ccccc2CN=[N+]=[N-])N=C(c2ccc(OCCCO)cc2)O[C@@H]1c1ccccc1CN=[N+]=[N-]`, for which the composite z-score is 0.0579 in test [1]; 0.423 in [2]; 0.708 in test [3]; 1.17 in [5]; 1.32 in [6]; -0.0263 in [7]. Also, the composite z-score in test [8] is 1.18; in [9] it was -0.38; in test [10], 0.844; in test [11] it was 1.47; in test [13], 0.189; in test [14], 0.324. The composite z-score in test [15] came to 0.708; in test [16] it was 0.216; in test [17], 0.249; in [18], 0.76; in [19], 1.39; in [20], 0.832. For the same compound, the z-score was 0.646 (inactive) in [4] and -3.12 in [12].
On to `C=CCOC(=O)[C@H]1[C@@H]2C(=O)O[C@@H](c3ccccc3)[C@@H](c3ccccc3)N2[C@@H](c2ccc(OCCOC(=O)[C@H]3C[C@H]4C(=O)N5CCC[C@H]5C(=O)N4[C@H]3c3ccc(O)cc3)cc2)[C@]12C(=O)Nc1ccccc12`, for which the composite z-score in test [1] was 1.54; in test [2], -0.202; in test [3], 0.106; in test [5], 1.47; in test [6], 1.36; in test [7] it was 0.999. In addition, the composite z-score in [8] was determined as 1.39; in test [9], 1.81; in test [10], 0.39; in [11], 1.45; in test [13] it was 1.42; in [14] it was 0.959. In addition, the composite z-score was -0.0987 in test [15]; 0.0354 in test [16]; 0.147 in test [17]; -0.21 in [18]; 1.5 in [19]; 0.588 in [20]. For the same compound, the results for the z-score in test [4] and in test [12] were 0.994 (inactive) and -1.93, respectively.
